Here are results for 24 compounds from PubChem BioAssay (NCATS).

Experiment [1] addresses Rap guanine nucleotide exchange factor 3 (Homo sapiens) (UniProt O95398). Nature of the experiment: Confirmatory qHTS for antagonist of cAMP-regulated guanine nucleotide exchange factor 3 (EPAC1) (AID 1645880). Further: nearly all actives have a fitted effect of over 55% in size. Further: potency means the concentration at half of the fitted maximal effect. The method in brief: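 Released BODIPY-GDP fluoresces less than Rap1-bound BODIPY-GDP; the signal is followed at 480/540 nm at 5-min intervals over 30 min, after 5 min at room temperature. Reactions contain 100 nM EPAC1, 250 nM RAP1B-BODIPY-GDP and 50 uM GDP; results are normalized to ATA and DMSO.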
On the technique in general: Quantitative high-throughput screening tests each substance at several concentrations.

Experiment [2] shares this target. As to the kind of experiment: Confirmatory qHTS for agonist of cAMP-regulated guanine nucleotide exchange factor 3 (EPAC1) (AID 1645881).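 Further: EPAC1 catalysed release of BODIPY-GDP from Rap1B seen as fluorescence loss; 100% = effect of cAMP agonist control; nearly all actives have a fitted effect of over 75% in size.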
For experiment [3], the target named is Rap guanine nucleotide exchange factor 4 (Homo sapiens) (UniProt Q8WZA2). As to the kind of experiment: Confirmatory qHTS for agonist of cAMP-regulated guanine nucleotide exchange factor 4 (EPAC2) (AID 1645884).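 Further: nucleotide exchange releases bodipy-GDP from Rap1 and this lowers its fluorescence; on the % scale 0 is the no-effect control and ±100 the full control effect; nearly all actives have a fitted effect of over 65% in size.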
The target is the same in experiment [4]. As to the kind of experiment: Confirmatory qHTS for antagonist of cAMP-regulated guanine nucleotide exchange factor 4 (EPAC2) (AID 1645885). Further: nearly all actives have a fitted effect of over 25% in size. Further: potency means the concentration at half of the fitted maximal effect. On activity change, negative = inhibition: on the % scale 0 is the no-effect control and ±100 the full control effect.
In experiment [5] the target is Rap guanine nucleotide exchange factor 3 (Homo sapiens) (UniProt O95398). As to the kind of experiment: Counterscreen qHTS for antagonist of cAMP-regulated guanine nucleotide exchange factor 3 (EPAC1) (AID 1645888). Further: % of control where 0% means no effect. The method in brief:
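Rap1B-BODIPY-GDP 250 nM + GDP 50 uM; cpds 7-pt, final 9.74 nM–152 uM (activator mode) or from 7.32 nM upwards (inhibitor mode); RT; FI 480/540 nm at 5 and 30 min, then ± cAMP, reread.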
A general note: A counterscreen serves to expose hits that act by an unwanted route or on another target.

SMILES strings stand for the structures. Inconclusive results are not listed. A number with no mark means an inactive call. Active and inactive are the calls of the source. The call rests on the fitted dose curve; in most records, active means well fitted curve in the direction sought with a large enough effect; inconclusive means small, poorly fitted or top-dose-only effect, or another doubt; inactive means no such curve, though single readings can be large; an effect the other way counts as inactive or inconclusive.

Rap guanine nucleotide exchange factor 4 (Homo sapiens), sequence (Q8WZA2 whole entry, looked up): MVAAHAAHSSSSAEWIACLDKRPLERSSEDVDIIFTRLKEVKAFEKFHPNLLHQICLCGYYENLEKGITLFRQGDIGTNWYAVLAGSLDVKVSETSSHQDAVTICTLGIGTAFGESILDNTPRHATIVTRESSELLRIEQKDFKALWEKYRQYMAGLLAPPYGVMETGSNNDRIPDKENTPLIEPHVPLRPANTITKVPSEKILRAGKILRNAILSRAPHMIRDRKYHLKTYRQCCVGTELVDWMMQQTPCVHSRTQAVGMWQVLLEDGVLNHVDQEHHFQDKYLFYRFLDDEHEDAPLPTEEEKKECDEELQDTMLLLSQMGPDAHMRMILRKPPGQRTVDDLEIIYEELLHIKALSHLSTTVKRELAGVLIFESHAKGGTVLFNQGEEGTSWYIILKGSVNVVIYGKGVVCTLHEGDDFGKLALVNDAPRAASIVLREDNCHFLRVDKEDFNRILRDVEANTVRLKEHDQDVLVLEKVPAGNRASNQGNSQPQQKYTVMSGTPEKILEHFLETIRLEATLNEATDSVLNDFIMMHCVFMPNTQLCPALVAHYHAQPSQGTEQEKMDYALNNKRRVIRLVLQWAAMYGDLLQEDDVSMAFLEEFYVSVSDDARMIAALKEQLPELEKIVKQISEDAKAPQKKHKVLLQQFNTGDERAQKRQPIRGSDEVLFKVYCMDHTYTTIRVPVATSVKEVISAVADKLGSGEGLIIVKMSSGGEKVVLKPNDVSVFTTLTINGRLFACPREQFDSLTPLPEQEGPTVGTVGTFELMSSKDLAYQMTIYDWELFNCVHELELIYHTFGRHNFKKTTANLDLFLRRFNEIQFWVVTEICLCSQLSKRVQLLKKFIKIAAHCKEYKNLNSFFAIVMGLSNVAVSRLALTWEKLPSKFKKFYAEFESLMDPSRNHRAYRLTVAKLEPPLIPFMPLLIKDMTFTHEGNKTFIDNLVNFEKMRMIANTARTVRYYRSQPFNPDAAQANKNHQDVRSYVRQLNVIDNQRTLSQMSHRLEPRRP
Rap guanine nucleotide exchange factor 3 (Homo sapiens), sequence (O95398 whole entry, looked up): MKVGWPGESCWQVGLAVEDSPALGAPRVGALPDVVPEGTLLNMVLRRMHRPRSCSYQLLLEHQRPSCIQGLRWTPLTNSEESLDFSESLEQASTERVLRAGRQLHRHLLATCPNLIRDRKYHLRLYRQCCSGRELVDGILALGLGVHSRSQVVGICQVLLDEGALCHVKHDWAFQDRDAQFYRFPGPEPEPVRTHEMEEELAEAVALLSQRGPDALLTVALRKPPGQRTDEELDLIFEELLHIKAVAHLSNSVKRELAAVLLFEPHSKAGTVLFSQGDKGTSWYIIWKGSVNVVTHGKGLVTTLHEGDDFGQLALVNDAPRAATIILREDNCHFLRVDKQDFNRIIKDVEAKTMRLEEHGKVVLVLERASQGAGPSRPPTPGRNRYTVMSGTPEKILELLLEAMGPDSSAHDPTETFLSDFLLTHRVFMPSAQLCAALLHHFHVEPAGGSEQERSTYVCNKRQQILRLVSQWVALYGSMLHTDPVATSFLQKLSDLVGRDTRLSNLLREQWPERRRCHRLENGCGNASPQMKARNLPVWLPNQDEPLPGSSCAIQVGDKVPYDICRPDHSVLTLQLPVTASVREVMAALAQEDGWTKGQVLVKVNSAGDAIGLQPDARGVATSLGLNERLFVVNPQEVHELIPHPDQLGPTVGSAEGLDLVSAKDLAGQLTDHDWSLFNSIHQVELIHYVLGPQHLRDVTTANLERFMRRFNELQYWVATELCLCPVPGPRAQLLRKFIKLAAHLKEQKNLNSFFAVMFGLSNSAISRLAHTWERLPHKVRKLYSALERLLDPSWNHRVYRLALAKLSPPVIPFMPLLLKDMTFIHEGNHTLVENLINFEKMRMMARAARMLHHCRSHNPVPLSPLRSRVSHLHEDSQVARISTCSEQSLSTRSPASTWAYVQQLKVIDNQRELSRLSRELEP

Consider `Cc1ccc(C)c(COC(=O)c2cc(S(=O)(=O)N3CCCCC3)ccc2N2CCOCC2)c1`, for which the Potency result in experiment [1], in experiment [2], in experiment [3], in experiment [4] and in experiment [5] was “inactive” each time.

Regarding `COC(=O)c1ccccc1NC1=C/C(=N\S(=O)(=O)c2ccc(C(=O)O)cc2)c2ccccc2C1=O`, the Potency in experiment [1] was 22.4 µM (active). Besides, the Potency entry in experiment [2] and in experiment [4] was “inactive” in each case. In addition, in experiment [3], the activation is 7.9% [at 17.1 µM, percent relative to cAMP agonist control]. The activity change, negative = inhibition in experiment [5] is 14.1% [at 30.8 µM].

In the case of `CCOC(=O)c1cc2c(=O)n3ccccc3nc2n(Cc2ccco2)c1=NC(=O)c1ccc(Br)cc1`, the Potency in experiment [1] was 75.7 µM (active). Besides, the Potency result in experiment [2], in experiment [3] and in experiment [5] was “inactive” in each case. Also, in experiment [4], the outcome is “inactive [at 12.7 µM]”.

On to `CCN(CC(=O)Nc1ccccc1C(F)(F)F)C(=O)c1cc2c(s1)CCCCC2`, for which the Potency result in experiment [1], in experiment [2], in experiment [3], in experiment [4] and in experiment [5] was “inactive” throughout.

As to `CCOC(=O)C1=C(N)OC2=C(C(=O)CC(C)(C)C2)C1c1ccc(CC)s1` (stereo not given), the Potency result in experiment [1], in experiment [2], in experiment [3], in experiment [4] and in experiment [5] was “inactive” in each case.

For the compound `Cc1cccnc1NC(=O)c1ccc(S(=O)(=O)N2CC(C)OC(C)C2)cc1` (stereo not given), the Potency result in experiment [1], in experiment [2], in experiment [3], in experiment [4] and in experiment [5] was “inactive” in each case.

Regarding `Cn1cc(CNCc2cn(C)nc2-c2ccc(C3CCCCC3)cc2)cn1`, the Potency entry in experiment [1], in experiment [2], in experiment [3], in experiment [4] and in experiment [5] was “inactive” throughout.

For `O=C(COC(=O)c1ccc2c(c1)OCO2)NC1CCS(=O)(=O)C1` (stereo not given), the Potency entry in experiment [1], in experiment [2], in experiment [3], in experiment [4] and in experiment [5] was “inactive” in each case.

On to `O=C(/C=C/c1ccccc1)c1cc(Br)ccc(=O)c1O`, for which the Potency in experiment [1] was 12 µM (active). The Potency entry in experiment [2], in experiment [3], in experiment [4] and in experiment [5] was “inactive” throughout.

As for `O=C(COC(=O)CSc1ccc([N+](=O)[O-])cc1)NCc1cccs1`, the Potency result in experiment [1], in experiment [2], in experiment [3], in experiment [4] and in experiment [5] was “inactive” each time.

As to `O=C(c1cccc(-n2cccc2)c1)N1CCN(S(=O)(=O)c2ccccc2)CC1`, the Potency in experiment [1] is 37.9 µM (active). The Potency entry in experiment [2], in experiment [3], in experiment [4] and in experiment [5] was “inactive” each time.

As for `COC(=O)c1cc2oc(C)cc2n1Cc1cccc(Cl)c1`, the Potency result in experiment [1], in experiment [2], in experiment [3], in experiment [4] and in experiment [5] was “inactive” throughout.

Consider `CCN(CCNC(=O)C1CCN(S(=O)(=O)c2cccc3cccnc23)CC1)c1ccccc1`, for which the Potency entry in experiment [1], in experiment [2], in experiment [3], in experiment [4] and in experiment [5] was “inactive” throughout.

`O=S(=O)(NCc1ccco1)c1ccc(Cl)cc1Cl`: the Potency entry in experiment [1], in experiment [2] and in experiment [4] was “inactive” in each case. Further, in experiment [3], the activation is 3.78% [at 17.1 µM, percent relative to cAMP agonist control]. Further, the activity change, negative = inhibition in experiment [5] is -9.1% [at 30.8 µM].

Consider `NC(=O)C1CCN(C(=O)Nc2csc3ccccc23)CC1`, for which the Potency result in experiment [1], in experiment [2], in experiment [3] and in experiment [5] was “inactive” each time. The Potency in experiment [4] is 12 µM (active).

Consider `CCOc1ccc(S(=O)(=O)n2ccc(C)n2)c2ccccc12`, for which the Potency entry in experiment [1], in experiment [2], in experiment [3], in experiment [4] and in experiment [5] was “inactive” in each case.

For the compound `CC1(C)OCC(C2CC(c3ccccc3)NS(=O)(=O)O2)O1` (stereo not given), the Potency entry in experiment [1], in experiment [2], in experiment [3], in experiment [4] and in experiment [5] was “inactive” throughout.

Turning to `Cn1c(=O)c2c(nc(N3CCOCC3)n2CCSc2ncccn2)n(C)c1=O`, the Potency result in experiment [1] and in experiment [2] was “inactive” throughout. The activation in experiment [3] was 5.38% [at 17.1 µM, percent relative to cAMP agonist control]. Also, the Potency in experiment [4] was 0.338 µM (active). Besides, the activity change, negative = inhibition in experiment [5] was -3.24% [at 30.8 µM].

With `O=S(=O)(c1cc(O)ccc1O)c1cccc2c(S(=O)(=O)c3cc(O)ccc3O)cccc12`, the Potency in experiment [1] is 44.7 µM (active). Further, the Potency result in experiment [2] and in experiment [4] was “inactive” each time. The activation in experiment [3] is 5.63% [at 17.1 µM, percent relative to cAMP agonist control]. Moreover, in experiment [5], the activity change, negative = inhibition is -9.89% [at 30.8 µM].

In the case of `Cc1c(C(=O)N2c3ccccc3CC2C)oc2ccccc12` (stereo not given), the Potency result in experiment [1], in experiment [2], in experiment [3], in experiment [4] and in experiment [5] was “inactive” each time.

As to `O=C(N/N=C/c1ccc(F)cc1)c1cc(-c2ccco2)nc2ccccc12`, the Potency in experiment [1] was 16.9 µM (active). For the same compound, the Potency result in experiment [2], in experiment [3], in experiment [4] and in experiment [5] was “inactive” each time.

For the compound `COc1cc2c(cc1OC)-c1cc(NCc3ccccn3)nc(=O)n1CC2`, the Potency in experiment [1] was 37.9 µM (active). Besides, the Potency entry in experiment [2], in experiment [3], in experiment [4] and in experiment [5] was “inactive” in each case.

Regarding `CCOc1ccc(S(=O)(=O)N2CCCCC2)c2ccccc12`, the Potency result in experiment [1], in experiment [2], in experiment [3], in experiment [4] and in experiment [5] was “inactive” each time.

On to `CC(C)OP(=O)(c1ccc(N(C)C)cc1)C(Nc1ccccc1)c1ccccc1` (stereo not given), for which the Potency result in experiment [1], in experiment [2], in experiment [3], in experiment [4] and in experiment [5] was “inactive” throughout.
